In the supplement of paper PMC10849652:
About 7,900 targets were measured; listed, in parts, are those with a hit and a random draw of the rest. About 0.6% of all pairs of compound and target were hits.

Key:
Assay in all cases: log2 fold change, soluble protein after heating vs DMSO (PISA); higher = thermal stabilisation; K562 cells, 10 uM, 30 min; active = over 0.2 and 3.5 SD of the protein, either way, in both replicates (recomputed)
bafetinib = compound: Cc1ccc(NC(=O)c2ccc(CN3CC[C@H](N(C)C)C3)c(C(F)(F)F)c2)cc1Nc1nccc(-c2cncnc2)n1 [bafetinib]
Procedure, shortened: (§1)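 K562 cells at 2×10^6 cells/mL were given 10 μM compound for 30 min. Aliquots then went through 3 min of heating across 48°C-58°C, were pooled, and were extracted in PBS with 0.5% NP-40 at 4°C, and the supernatant after 21,000xg for 90 min was quantified by TMTpro 16plex LC-MS/MS with channel sums equalised. Thermal stability relative to control samples, from duplicates, is given as log2 fold change.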

[1] = compound: Cc1cccc(CC(=O)N2CCc3c2ccc(-c2cn(C)c4ncnc(N)c24)c3F)n1
Procedure, shortened: as §1

dasatinib = compound: Cc1nc(Nc2ncc(C(=O)Nc3c(C)cccc3Cl)s2)cc(N2CCN(CCO)CC2)n1 [dasatinib]
Procedure, shortened: as §1

[2] = compound: Cn1cc(-c2ccc3c(c2)CCN3C(=O)Cc2cccc(C(F)(F)F)c2)c2c(N)ncnc21
Procedure, shortened: as §1

[3] = compound: Cn1cc(-c2ccc3nnc(C(F)(F)c4ccc5ncccc5c4)n3n2)cn1
Procedure, shortened: as §1

tipifarnib = compound: Cn1cncc1[C@@](N)(c1ccc(Cl)cc1)c1ccc2c(c1)c(-c1cccc(Cl)c1)cc(=O)n2C [tipifarnib]
Procedure, shortened: as §1

mubritinib = compound: FC(F)(F)c1ccc(/C=C/c2nc(COc3ccc(CCCCn4ccnn4)cc3)co2)cc1 [mubritinib]
Procedure, shortened: as §1

[4] = compound: NC(=O)Nc1cc(-c2cccc(F)c2)sc1C(=O)N[C@H]1CCCNC1
Procedure, shortened: as §1

[5] = compound: NC(=O)c1cnc(N[C@@H]2CCCC[C@@H]2N)nc1Nc1cccc(-n2nccn2)c1
Procedure, shortened: as §1

[6] = compound: NC1(c2ccc(-c3nc4ccn5c(=O)[nH]nc5c4cc3-c3ccccc3)cc2)CCC1
Procedure, shortened: as §1

[7] = compound: NCC(=O)Nc1ccc(-n2nc(C(F)(F)F)cc2-c2ccc3c(ccc4ccccc43)c2)cc1
Procedure, shortened: as §1

entinostat = compound: Nc1ccccc1NC(=O)c1ccc(CNC(=O)OCc2cccnc2)cc1 [entinostat]
Procedure, shortened: as §1

vorinostat = compound: O=C(CCCCCCC(=O)Nc1ccccc1)NO [vorinostat]
Procedure, shortened: as §1

citarinostat = compound: O=C(CCCCCCNC(=O)c1cnc(N(c2ccccc2)c2ccccc2Cl)nc1)NO [citarinostat]
Procedure, shortened: as §1

silmitasertib = compound: O=C(O)c1ccc2c(c1)nc(Nc1cccc(Cl)c1)c1ccncc12 [silmitasertib]
Procedure, shortened: as §1

[8] = compound: O=C1NC(=O)C(c2cnc3ccccn23)=C1c1cn2c3c(cc(F)cc13)CN(C(=O)N1CCCCC1)CC2
Procedure, shortened: as §1

[9] = compound: c1cc(OCCN2CCCCC2)cc(-c2n[nH]c3ccc(-c4nnc[nH]4)cc23)c1
Procedure, shortened: as §1

nilotinib = compound: Cc1cn(-c2cc(NC(=O)c3ccc(C)c(Nc4nccc(-c5cccnc5)n4)c3)cc(C(F)(F)F)c2)cn1 [nilotinib]
Procedure, shortened: as §1

[10] = compound: Cc1nc(Nc2n[nH]c3c2CN(C(=O)N[C@H](CN(C)C)c2ccccc2)C3(C)C)c2sccc2n1
Procedure, shortened: as §1

[11] = compound: Cc1ncc(-c2ccnc(Nc3ccc(S(C)(=O)=O)cc3)n2)n1C(C)C
Procedure, shortened: as §1

Measured: log2 fold change

CDK8 (UniProt P49336)
inactive: bafetinib 0.109 | [1] 0.014 | dasatinib 0.067 | [2] 0.057 | [3] 0.018 | tipifarnib 0 | mubritinib 0.01 | [4] -0.038 | [5] 0.011 | [6] 0.036 | [7] 0.014 | entinostat -0.152 | vorinostat 0.038 | citarinostat -0.002 | silmitasertib 0.175 | [8] 0.036 | [9] -0.019

CENPE (UniProt Q02224)
inactive: bafetinib 0.143 | [1] 0.069 | dasatinib -0.35 | [2] 0.14 | [3] -0.123 | tipifarnib -0.033 | [4] 0.127 | [5] 0.731 | [7] 0.114 | entinostat -0.153 | vorinostat -0.238

CRMP1 isoform 2 (UniProt Q14194)
inactive: bafetinib -0.024 | [1] -0.035 | nilotinib -0.012 | [10] 0.221 | dasatinib -0.074 | [11] -0.138 | [2] 0.182 | [4] -0.121 | [5] 0 | [7] -0.099 | entinostat -0.055 | vorinostat 0.193

CEBPZOS (UniProt A8MTT3)
inactive: bafetinib 0.066 | [1] 0.014 | nilotinib 0.039 | [10] 0.021 | dasatinib 0.009 | [11] -0.027 | [3] 0.033 | tipifarnib -0.044 | mubritinib 0.121 | [5] 0.022 | [6] -0.124 | [7] 0.028 | vorinostat -0.03 | citarinostat -0.011 | silmitasertib 0.018 | [9] -0.056

C1D (UniProt Q13901)
inactive: bafetinib -0.026 | [1] -0.013 | nilotinib 0.059 | [10] -0.074 | [11] -0.027 | [3] 0.018 | tipifarnib 0.151 | mubritinib 0.132 | [4] 0.187 | [6] 0 | [7] 0.033 | entinostat -0.012 | vorinostat 0.116 | citarinostat 0.067 | silmitasertib 0.072 | [8] 0.003 | [9] 0.008
active: [5] 0.322

CNN3 (UniProt Q15417)
inactive: bafetinib 0.02 | [1] -0.025 | nilotinib -0.066 | [10] -0.056 | dasatinib -0.057 | [11] 0.108 | [2] 0.023 | tipifarnib -0.107 | mubritinib 0.06 | [4] -0.051 | [5] -0.125 | [6] -0.124 | [7] -0.144 | entinostat 0.091 | vorinostat 0.023 | citarinostat 0.047 | silmitasertib 0.047 | [8] -0.032 | [9] -0.001

CLINT1 (UniProt Q14677)
Chain of UniProt Q14677 (Q14677 whole entry, looked up): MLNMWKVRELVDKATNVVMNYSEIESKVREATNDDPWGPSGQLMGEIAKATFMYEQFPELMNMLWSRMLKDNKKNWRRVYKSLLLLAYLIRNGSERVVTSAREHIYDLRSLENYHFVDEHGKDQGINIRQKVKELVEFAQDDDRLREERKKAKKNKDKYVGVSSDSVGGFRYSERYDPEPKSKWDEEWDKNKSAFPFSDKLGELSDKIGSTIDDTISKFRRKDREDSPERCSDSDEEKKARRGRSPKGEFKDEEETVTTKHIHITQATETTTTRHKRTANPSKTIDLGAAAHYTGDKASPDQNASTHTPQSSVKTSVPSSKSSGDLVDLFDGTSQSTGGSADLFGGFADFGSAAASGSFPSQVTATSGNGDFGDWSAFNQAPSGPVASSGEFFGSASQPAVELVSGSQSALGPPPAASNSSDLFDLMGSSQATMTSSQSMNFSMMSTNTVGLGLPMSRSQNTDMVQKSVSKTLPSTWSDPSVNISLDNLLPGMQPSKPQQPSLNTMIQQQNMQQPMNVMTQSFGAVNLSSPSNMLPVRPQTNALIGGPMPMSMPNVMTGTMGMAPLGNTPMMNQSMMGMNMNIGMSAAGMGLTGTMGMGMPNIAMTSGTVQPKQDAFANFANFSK
inactive: bafetinib -0.053 | nilotinib 0.065 | [10] -0.048 | dasatinib 0.142 | [11] -0.151 | [2] 0.047 | mubritinib -0.007 | [5] 0.001 | [6] 0.037 | [7] 0.034 | citarinostat -0.146 | silmitasertib 0.021 | [8] 0.058 | [9] 0.062

CREB3L2 (UniProt Q70SY1)
inactive: bafetinib 0.01 | nilotinib 0.091 | [10] -0.009 | [11] -0.119 | [2] 0.039 | [3] -0.024 | mubritinib 0.13 | [5] -0.102 | [6] -0.074 | [7] 0.035 | silmitasertib 0.023 | [8] -0.076

CASP9 (UniProt P55211)
Chain of UniProt P55211 (P55211 whole entry, looked up): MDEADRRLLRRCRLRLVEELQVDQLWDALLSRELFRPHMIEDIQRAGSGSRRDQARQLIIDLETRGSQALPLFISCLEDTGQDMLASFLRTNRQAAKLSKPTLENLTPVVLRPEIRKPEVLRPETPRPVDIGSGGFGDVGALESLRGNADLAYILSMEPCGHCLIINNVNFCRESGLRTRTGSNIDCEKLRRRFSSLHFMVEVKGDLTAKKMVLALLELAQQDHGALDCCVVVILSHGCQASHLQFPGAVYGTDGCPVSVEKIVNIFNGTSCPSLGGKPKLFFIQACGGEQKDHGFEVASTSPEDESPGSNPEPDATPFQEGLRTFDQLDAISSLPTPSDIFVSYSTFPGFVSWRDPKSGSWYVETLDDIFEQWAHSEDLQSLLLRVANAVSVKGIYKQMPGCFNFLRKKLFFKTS
inactive: [1] 0.037 | nilotinib -0.013 | [10] -0.136 | dasatinib -0.075 | [11] 0 | [2] -0.276 | [3] -0.004 | tipifarnib 0.003 | [4] 0.059 | [5] -0.234 | [7] -0.111 | entinostat -0.098 | vorinostat 0.045 | citarinostat 0.05 | [8] -0.057 | [9] 0.054

CA1 (UniProt E5RIF9)
inactive: bafetinib -0.042 | dasatinib -0.098 | [7] -0.029 | [8] -0.026

C19orf54 (UniProt Q5BKX5)
inactive: [1] 0.007 | dasatinib -0.175 | [2] 0.03 | [3] 0.14 | tipifarnib 0.013 | [4] 0.098 | [5] 0.004 | [7] 0.086 | entinostat -0.111 | vorinostat -0.064 | citarinostat -0.09 | [8] -0.05 | [9] -0.121

CD68 (UniProt P34810)
Chain of UniProt P34810 (P34810 whole entry, looked up): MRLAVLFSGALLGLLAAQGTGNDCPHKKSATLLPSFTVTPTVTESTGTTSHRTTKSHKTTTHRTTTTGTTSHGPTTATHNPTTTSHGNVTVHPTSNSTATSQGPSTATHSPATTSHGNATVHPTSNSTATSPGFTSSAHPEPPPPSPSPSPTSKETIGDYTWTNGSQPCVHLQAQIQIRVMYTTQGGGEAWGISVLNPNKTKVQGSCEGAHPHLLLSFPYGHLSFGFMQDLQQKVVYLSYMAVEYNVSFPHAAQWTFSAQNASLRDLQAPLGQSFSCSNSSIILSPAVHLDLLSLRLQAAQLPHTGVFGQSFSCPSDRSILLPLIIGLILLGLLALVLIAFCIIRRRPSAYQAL
inactive: bafetinib -0.091 | mubritinib -0.003 | [4] 0.039 | [6] -0.106 | entinostat -0.33 | silmitasertib 0.07

CHPT1 (UniProt Q8WUD6)
inactive: [1] 0.197 | nilotinib -0.596 | [10] -0.029 | dasatinib -0.074 | [11] -0.017 | [2] 0.011 | [3] -0.027 | tipifarnib -0.192 | mubritinib 0.387 | [4] 0 | [5] -0.039 | [6] -0.059 | entinostat 0.062 | vorinostat 0.066 | citarinostat 0.002 | silmitasertib -0.042 | [8] -0.049 | [9] 0.019

CDK2AP2 (UniProt O75956)
inactive: bafetinib 0 | nilotinib 0.04 | [10] 0.028 | [11] -0.063 | [2] -0.022 | [3] -0.039 | mubritinib 0.028 | [5] -0.05 | [6] 0.14 | citarinostat 0.009 | silmitasertib -0.094 | [8] -0.062 | [9] -0.1

CD84 (UniProt Q9UIB8)
Chain of UniProt Q9UIB8 (Q9UIB8 whole entry, looked up): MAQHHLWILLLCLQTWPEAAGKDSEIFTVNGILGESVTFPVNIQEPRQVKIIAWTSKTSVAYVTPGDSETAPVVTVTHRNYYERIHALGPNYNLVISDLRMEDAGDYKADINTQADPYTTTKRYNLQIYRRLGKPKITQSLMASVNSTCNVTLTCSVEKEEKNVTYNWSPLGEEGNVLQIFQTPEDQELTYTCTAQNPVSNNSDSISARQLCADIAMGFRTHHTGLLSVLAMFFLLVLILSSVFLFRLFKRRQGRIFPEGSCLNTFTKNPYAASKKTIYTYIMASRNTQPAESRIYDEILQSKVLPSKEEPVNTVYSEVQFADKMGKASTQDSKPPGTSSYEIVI
inactive: dasatinib 0.169 | [2] -0.117 | [4] -0.182 | [5] -0.036 | entinostat 0.234 | [8] 0.084

CAD (UniProt H7BZB3)
inactive: [5] 0.124

CCDC57 (UniProt Q2TAC2)
Chain of UniProt Q2TAC2 (Q2TAC2 whole entry, looked up): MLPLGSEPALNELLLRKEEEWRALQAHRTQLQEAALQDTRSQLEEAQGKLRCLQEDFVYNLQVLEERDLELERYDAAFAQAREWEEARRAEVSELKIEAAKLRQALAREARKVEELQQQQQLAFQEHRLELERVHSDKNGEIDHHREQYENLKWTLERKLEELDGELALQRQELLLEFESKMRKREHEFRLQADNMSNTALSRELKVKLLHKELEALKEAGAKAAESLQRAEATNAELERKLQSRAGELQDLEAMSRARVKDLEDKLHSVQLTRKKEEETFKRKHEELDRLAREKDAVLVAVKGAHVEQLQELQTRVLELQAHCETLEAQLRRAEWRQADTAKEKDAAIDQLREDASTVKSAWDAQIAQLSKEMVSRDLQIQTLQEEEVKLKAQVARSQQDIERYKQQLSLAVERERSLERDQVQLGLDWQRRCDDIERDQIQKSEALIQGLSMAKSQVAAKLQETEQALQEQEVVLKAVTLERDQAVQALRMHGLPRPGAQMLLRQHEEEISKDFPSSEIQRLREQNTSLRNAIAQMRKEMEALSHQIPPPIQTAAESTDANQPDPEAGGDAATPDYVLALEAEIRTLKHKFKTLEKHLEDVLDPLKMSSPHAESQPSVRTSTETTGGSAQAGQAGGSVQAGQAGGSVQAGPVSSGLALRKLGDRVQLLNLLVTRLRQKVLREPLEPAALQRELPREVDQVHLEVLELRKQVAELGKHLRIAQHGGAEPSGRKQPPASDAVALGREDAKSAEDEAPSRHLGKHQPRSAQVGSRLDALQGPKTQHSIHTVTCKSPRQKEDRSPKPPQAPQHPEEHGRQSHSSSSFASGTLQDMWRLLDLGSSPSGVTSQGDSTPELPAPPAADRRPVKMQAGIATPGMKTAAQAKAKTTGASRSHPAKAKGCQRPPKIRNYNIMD
inactive: bafetinib -0.025 | nilotinib -0.044 | [10] -0.023 | [11] -0.021 | [2] 0.068 | [3] -0.021 | tipifarnib -0.023 | mubritinib 0.031 | [4] -0.025 | [6] -0.014 | [7] -0.04 | entinostat -0.031 | citarinostat 0.008 | silmitasertib -0.038 | [8] -0.002 | [9] -0.11

CLCN5 isoform 2 (UniProt P51795)
Chain of UniProt P51795 (P51795 whole entry, looked up): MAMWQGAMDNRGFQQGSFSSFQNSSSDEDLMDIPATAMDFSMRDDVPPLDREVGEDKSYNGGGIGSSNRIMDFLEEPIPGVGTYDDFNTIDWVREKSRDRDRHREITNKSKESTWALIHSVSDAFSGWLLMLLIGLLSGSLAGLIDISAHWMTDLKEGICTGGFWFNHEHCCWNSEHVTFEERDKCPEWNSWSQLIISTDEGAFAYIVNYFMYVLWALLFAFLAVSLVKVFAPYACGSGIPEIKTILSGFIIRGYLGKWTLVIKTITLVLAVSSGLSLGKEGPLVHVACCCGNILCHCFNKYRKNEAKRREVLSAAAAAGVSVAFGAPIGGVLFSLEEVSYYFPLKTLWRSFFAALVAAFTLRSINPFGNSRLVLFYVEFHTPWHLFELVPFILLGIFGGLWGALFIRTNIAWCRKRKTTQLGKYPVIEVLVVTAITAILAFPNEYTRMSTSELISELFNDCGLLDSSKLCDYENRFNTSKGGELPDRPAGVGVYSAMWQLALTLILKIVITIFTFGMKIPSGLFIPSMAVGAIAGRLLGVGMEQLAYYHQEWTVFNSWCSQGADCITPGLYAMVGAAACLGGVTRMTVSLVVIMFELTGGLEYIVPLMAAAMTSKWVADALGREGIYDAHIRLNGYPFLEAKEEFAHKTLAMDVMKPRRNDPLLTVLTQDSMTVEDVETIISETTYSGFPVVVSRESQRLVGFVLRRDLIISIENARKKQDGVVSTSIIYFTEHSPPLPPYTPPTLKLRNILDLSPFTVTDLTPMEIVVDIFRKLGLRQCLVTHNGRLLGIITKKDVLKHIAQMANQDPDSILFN
inactive: [1] 0.048 | nilotinib -0.176 | [10] 0.014 | dasatinib -0.177 | [11] -0.063 | [2] 0.041 | [3] -0.061 | [7] 0.004 | vorinostat 0.062 | citarinostat 0.045 | [9] -0.114

CRLS1 (UniProt Q9UJA2)
Chain of UniProt Q9UJA2 (Q9UJA2 whole entry, looked up): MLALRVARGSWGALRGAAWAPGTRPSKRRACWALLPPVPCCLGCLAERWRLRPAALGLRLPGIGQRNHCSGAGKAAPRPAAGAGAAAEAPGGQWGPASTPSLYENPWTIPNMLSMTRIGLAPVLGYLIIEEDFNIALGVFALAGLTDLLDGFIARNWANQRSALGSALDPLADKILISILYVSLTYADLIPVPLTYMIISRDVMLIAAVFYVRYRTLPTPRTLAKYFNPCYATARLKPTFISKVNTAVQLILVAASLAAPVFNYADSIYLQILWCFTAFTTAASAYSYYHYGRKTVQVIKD
active: [4] 0.323
inactive: [1] 0.012 | nilotinib 0.01 | [10] -0.064 | dasatinib 0.101 | [11] 0.056 | [2] -0.002 | tipifarnib -0.138 | mubritinib 0.007 | [6] 0.027 | [7] 0.06 | entinostat 0.151 | vorinostat -0.005 | citarinostat 0.012 | silmitasertib 0.017 | [9] -0.051

CNRIP1 (UniProt Q96F85)
inactive: nilotinib -0.066 | [10] -0.071 | [11] 0.056 | [3] 0.038 | tipifarnib -0.075 | mubritinib -0.148 | [6] 0.258 | silmitasertib -0.13
active: [8] 0.738

CEP128 (UniProt Q6ZU80)
Chain of UniProt Q6ZU80 (Q6ZU80 whole entry, looked up): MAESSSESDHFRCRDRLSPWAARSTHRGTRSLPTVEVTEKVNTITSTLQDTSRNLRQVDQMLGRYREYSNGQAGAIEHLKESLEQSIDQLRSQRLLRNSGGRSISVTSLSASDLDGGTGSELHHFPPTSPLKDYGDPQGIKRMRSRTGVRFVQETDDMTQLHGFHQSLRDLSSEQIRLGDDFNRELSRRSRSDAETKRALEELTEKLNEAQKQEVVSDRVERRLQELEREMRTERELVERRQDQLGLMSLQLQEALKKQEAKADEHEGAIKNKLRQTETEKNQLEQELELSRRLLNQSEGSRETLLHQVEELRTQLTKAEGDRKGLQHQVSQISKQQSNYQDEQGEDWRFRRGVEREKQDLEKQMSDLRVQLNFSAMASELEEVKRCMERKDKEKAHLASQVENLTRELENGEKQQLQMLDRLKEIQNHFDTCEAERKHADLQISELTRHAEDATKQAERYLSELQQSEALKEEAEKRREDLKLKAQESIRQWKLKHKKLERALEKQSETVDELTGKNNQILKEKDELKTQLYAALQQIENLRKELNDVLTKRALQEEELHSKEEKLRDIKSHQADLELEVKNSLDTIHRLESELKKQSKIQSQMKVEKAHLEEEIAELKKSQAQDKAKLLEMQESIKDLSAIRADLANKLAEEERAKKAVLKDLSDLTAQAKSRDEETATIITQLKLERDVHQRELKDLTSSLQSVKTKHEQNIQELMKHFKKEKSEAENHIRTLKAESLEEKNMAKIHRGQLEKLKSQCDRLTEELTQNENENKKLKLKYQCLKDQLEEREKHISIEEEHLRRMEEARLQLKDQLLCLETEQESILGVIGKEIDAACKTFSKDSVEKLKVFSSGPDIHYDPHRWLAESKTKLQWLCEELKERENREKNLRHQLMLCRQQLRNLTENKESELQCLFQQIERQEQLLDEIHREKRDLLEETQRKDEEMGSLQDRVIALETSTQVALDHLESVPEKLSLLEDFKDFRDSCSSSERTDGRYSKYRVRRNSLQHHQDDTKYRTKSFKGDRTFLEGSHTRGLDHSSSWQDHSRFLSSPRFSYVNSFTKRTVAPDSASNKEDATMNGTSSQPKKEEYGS
inactive: bafetinib -0.186 | dasatinib 0.046 | [2] -0.026 | tipifarnib -0.016 | mubritinib 0.143 | [4] -0.182 | [5] -0.029 | [6] 0.095 | [7] -0.234 | entinostat -0.112 | citarinostat -0.087 | silmitasertib -0.191 | [9] -0.068

CSNK1A1 isoform 3 (UniProt P48729)
inactive: bafetinib 0.224 | tipifarnib 0.165 | mubritinib 0.055 | [6] -0.204 | silmitasertib 0

CPNE5 (UniProt Q9HCH3)
inactive: [2] -0.077

CARD9 (UniProt Q9H257)
inactive: [3] 0.085 | [5] 0.37

C5orf30 (UniProt Q96GV9)
inactive: tipifarnib 0.152 | [5] -0.191 | [8] -0.051

COMMD3-BMI1 (UniProt R4GMX3)
inactive: [1] -0.032 | nilotinib -0.109 | [10] -0.02 | [11] 0.046 | [2] 0.141 | tipifarnib 0.435 | [4] 0.003 | [5] 0.076 | entinostat -0.062 | vorinostat 0.109 | [8] -0.012

COX17 (UniProt Q14061)
Chain of UniProt Q14061 (Q14061 whole entry, looked up): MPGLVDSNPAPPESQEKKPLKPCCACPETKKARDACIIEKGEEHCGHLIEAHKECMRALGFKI
inactive: [1] 0.078 | nilotinib -0.091 | [10] -0.051 | dasatinib 0.016 | [11] -0.162 | [2] 0.206 | [3] -0.034 | mubritinib 0.038 | [4] -0.002 | [5] 0.017 | [6] -0.088 | [7] 0.052 | entinostat 0.048 | vorinostat -0.077 | silmitasertib 0.119 | [8] -0.141

CCNT2 (UniProt O60583)
inactive: [1] -0.117 | nilotinib 0.105 | [10] -0.161 | dasatinib -0.02 | [11] -0.462 | [3] -0.219 | tipifarnib 0.08 | mubritinib -0.209 | [4] -0.045 | [5] 0.042 | [6] 0.054 | entinostat 0.076 | vorinostat 0.223 | citarinostat 0.06 | silmitasertib -0.06 | [8] -0.032 | [9] -0.089
